The structures appear in SMILES notation. Inconclusive results are not listed. Active and inactive are the calls of the source. Calls follow the shape of the full dose curve.

The assay in a line: qHTS assay to identify small molecule agonists or antagonists of the thyroid stimulating hormone receptor (TSHR) signaling pathway - wild type cell line counter screen (AID 1259384). As to conditions: HEK293 wild type, cAMP HTRF counter-screen; series mostly up to 92.4 µM. The source says: U.S. Tox21 Program National Center for Advancing Translational Sciences [NCATS] NIH Chemical Genomics Center [NCGC] U.S. Environmental Protection Agency [EPA] National Institutes of Environmental Health Sciences [NIEHS] National Toxicology Program [NTP] U.S. Food and Drug Administration [FDA] Tox21 Assay Overview: TSHR is the receptor for thyrotropin (thyroid stimulating hormone or TSH), a member of the glycoprotein hormone family. TSH is released by the anterior pituitary gland and is the main regulator of thyroid gland growth and development. Upon binding circulating thyrotropin, a G-protein signal cascade activates adenylyl cyclase and […] cAMP concentration is increased. cAMP is a key second messenger involved extensively in cellular signal transduction pathways associated with the majority of G-protein coupled receptors (GPCRs). The activation of these GPCRs by neurotransmitters, lipids, nucleotides, peptides and hormones results in the activation or the inhibition of plasma membrane-bound adenylate cyclase through heterotrimeric G-proteins. A cell-based TSHR-Hek293 assay can be used to identify TSHR agonists. To eliminate the false positive compounds identified from screening a cell-based TSHR-Hek293 cell line, cAMP assay in a wild type Hek293 cells was used as a counter screening.
Tox21 Assay Protocol Summary: Hek293 cells (wild type) were dispensed at 800 cells/4 uL/well in 1536-well white plates using a Multidrop dispenser. After the assay plates were incubated at a 37 C/5% CO2 incubator for 18 hrs, 23 nL of compounds dissolved in DMSO, positive controls or DMSO only was transferred to the assay plate by a pin tool, followed by 1 ul medium containing Ro20-1724. After 30 min of incubation at room temperature, 2.5 ul/well of cAMP-d2 and 2.5 ul/well of anti-cAMP-cryptate were added respectively into the assay plates using a Flying Reagent Dispenser. The plates were incubated at room temperature for 1 hr. The fluorescence intensity in the plates was measured using an Envision plate reader. Each test compound was measured at 15 concentrations and in triplicates.
Background: qHTS replaces the single test concentration by a dilution series.
As to `CNC(=O)Oc1ccc2c(c1)[C@]1(C)CCN(C)[C@@H]1N2C`, the outcome was inactive. Under `C[Si]1(C)O[Si](C)(C)O[Si](C)(C)O[Si](C)(C)O1` stands “inactive”; under `CCCCCCO`, “inactive”; under `CCCOC(=O)c1ccccc1`, “inactive”. Under `C[C@]12CC[C@@H]3c4ccc(O)cc4CC[C@H]3[C@@H]1C[C@@H](O)[C@@H]2O` stands “inactive”; under `CC(=O)CCC=C(C)C`, “inactive”. As for `CC(C)=CCl`, the result was inactive. Take `CC1(C)CC(N)CC(C)(CN)C1` (stereo not given): the compound was classed as inactive. With `CC1(C)NC(=O)NC1=O` the entry was “inactive”; with `COc1ccc(CCC(C)=O)cc1`, “inactive”; with `CC(=O)OCc1ccccc1`, “inactive”. With `NC(=S)NNC(N)=S` the entry was “inactive”. For the compound `C=CC(=O)OCCC(=O)O`, the call was inactive. Under `CCCCCCC=O` stands “inactive”; under `CCCCCCCCCCCC(=O)OC`, “inactive”; under `O=C(O)c1ccccc1C(=O)O`, “inactive”. For the compound `O=S(=O)(O)c1ccccc1`, the outcome was inactive. Under `CCOCCOCCOCCO` stands “inactive”; under `Brc1ccc(Br)c(Br)c1`, “inactive”. Consider `CCCCCCCCCCCCCCCCO`, for which the compound was classed as inactive. As for `C[C@]12CCC(=O)C=C1CC[C@@H]1[C@@H]2[C@@H](O)C[C@@]2(C)[C@H]1CC[C@]2(O)C(=O)CO`, the compound was called inactive.

As to `CCO[Si](CCCN)(OCC)OCC`, the compound was classed as inactive. Take `NCCCCCCN`: the outcome was inactive. For the compound `CCNC(=S)NCC`, the compound was called inactive. With `OCc1ccccc1` the entry was “inactive”.

`c1ccc(Oc2ccccc2)cc1`: the compound was called inactive. For `Cc1ccc(S(=O)(=O)N=C=O)cc1`, the call was inactive. With `C=CCc1ccc(OC)c(OC)c1`, the call was inactive.

For `CC(=O)CC(C)(C)O`, the compound was classed as inactive. With `CCNc1ccccc1` the entry was “inactive”.

On to `CC(=O)OCc1ccco1`, for which the result was inactive. Regarding `C=C(C)CNCC`, the outcome was inactive. On to `O=C(O)c1ccc(S(=O)(=O)N(Cl)Cl)cc1`, for which the call was inactive. Turning to `CCc1ccccc1CC`, the outcome was inactive.

`O=C(O)/C=C/C(=O)O`: the call was inactive. For the compound `CCOCC(=O)O`, the result was inactive. As to `CCCCCCCO`, the compound was called inactive. In the case of `CC(C)(C)c1cc(Cc2cc(C(C)(C)C)c(O)c(C(C)(C)C)c2)cc(C(C)(C)C)c1O`, the call was inactive. As to `CC(C)(Oc1ccc(CCNC(=O)c2ccc(Cl)cc2)cc1)C(=O)O`, the compound was classed as inactive. With `CN(C)CCOC(=O)COc1ccc(Cl)cc1` the entry was “inactive”.

For the origin of these results see PubChem BioAssay (Tox21).
